Data as given in the supplement of paper PMC12067093, “Discovery and optimisation of a covalent ligand for TRIM25 and its application to targeted protein ubiquitination” (Chemical Science, 2025).
Of roughly 21,000 targets only a part is listed; those with the largest changes were picked by preference.

Target: DDX39B_Q13838_165_NCPHIVVGTPGR (UniProt Q13838)
Assay: probe-labelled cysteine peptide fold change vs DMSO (competition) (log2 fold change); higher = less target engagement (more negative = stronger competition)
Conditions: THP-1, incubation time: 4 h
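Further: competitive profiling in live THP-1 cells: cysteine peptides tagged with an iodoacetamide desthiobiotin (IA-DTB) probe, intensity after compound treatment relative to DMSO-treated cells.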

UniProt Q13838, sequence (Q13838 whole entry, looked up): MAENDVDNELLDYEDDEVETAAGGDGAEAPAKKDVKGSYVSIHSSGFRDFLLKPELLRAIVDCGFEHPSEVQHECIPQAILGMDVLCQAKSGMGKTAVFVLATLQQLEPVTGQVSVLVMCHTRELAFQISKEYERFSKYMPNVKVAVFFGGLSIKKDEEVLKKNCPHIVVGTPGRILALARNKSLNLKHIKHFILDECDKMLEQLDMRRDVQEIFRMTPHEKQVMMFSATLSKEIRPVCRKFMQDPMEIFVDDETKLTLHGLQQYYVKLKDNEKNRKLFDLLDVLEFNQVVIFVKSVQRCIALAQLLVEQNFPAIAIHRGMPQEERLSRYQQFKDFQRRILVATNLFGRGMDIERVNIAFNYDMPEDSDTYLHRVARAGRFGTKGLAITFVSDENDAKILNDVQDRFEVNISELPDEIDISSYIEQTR

Structure (SMILES): Cc1cc(C(=O)N2CCCN(C(=O)CCl)CC2)ccc1-c1ccccc1 [compound 10]
- probe-labelled cysteine peptide fold change (10 µM): 0.0169
- probe-labelled cysteine peptide fold change (50 µM): 0.0264
